# From PubChem
# The list is not random: actives were taken first. Their share in the collection is about 3%.
# USP1 inh – blocks the human USP1/UAF1 deubiquitinase complex. O94782. recombinant USP1/UAF1, Ub-Rhodamine cleavage fluorescence. Potency, µM (series often up to 57.1 µM), hits mostly inhibitors. 0.23% of 390,000 active. AID 743255; further: nearly all actives have a fitted effect of over 60% in size
#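 Step one: compound is pinned into 1nM USP1/UAF1 in HEPES pH 7.8 buffer with TCEP. Step two: 15 min room-temperature incubation. Step three: Ub-Rho (150nM final) starts cleavage, tracked by fluorescence over six one-minute reads.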
# TSG101-PTAP inh – blocks PTAP/TSG101 interaction to inhibit HIV-1 budding. AID 493005. Potency, µM (series often up to 115 µM), actives largely listed as inhibitors. Q99816. 340,000 tested, under 10 active. Fluorescence polarization, FITC-PTAP peptide / Tsg101 binding; active means well fitted inhibition curve with a large enough effect in the main read-out, with a control signal flat, not every such curve was filed as active; inconclusive means small, poorly fitted or top-dose-only effect, or effect the other way, or a change in a side signal; inactive means no such curve, though single readings can be large or run the other way
#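 Fluorescence polarization binding of Tsg101 binding domain (10 uM final) to FITC-labeled PTAP peptide (50 nM final) in HEPES pH 7.5 buffer with NaCl, Tween 20, EDTA, TCEP. Compounds added before peptide; binding 20 min at RT.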
# GCN5L2 inh – GCN5L2 (KAT2A) acetyltransferase inhibition | GCN5L2 HAT assay, ThioGlo1 CoA-SH fluorescence | 0.21% of 390,000 active | Potency, µM (titrated, usually from 58.9 µM), hits mostly inhibitors | Q92830
# Target sequence (Q92830 whole entry, looked up): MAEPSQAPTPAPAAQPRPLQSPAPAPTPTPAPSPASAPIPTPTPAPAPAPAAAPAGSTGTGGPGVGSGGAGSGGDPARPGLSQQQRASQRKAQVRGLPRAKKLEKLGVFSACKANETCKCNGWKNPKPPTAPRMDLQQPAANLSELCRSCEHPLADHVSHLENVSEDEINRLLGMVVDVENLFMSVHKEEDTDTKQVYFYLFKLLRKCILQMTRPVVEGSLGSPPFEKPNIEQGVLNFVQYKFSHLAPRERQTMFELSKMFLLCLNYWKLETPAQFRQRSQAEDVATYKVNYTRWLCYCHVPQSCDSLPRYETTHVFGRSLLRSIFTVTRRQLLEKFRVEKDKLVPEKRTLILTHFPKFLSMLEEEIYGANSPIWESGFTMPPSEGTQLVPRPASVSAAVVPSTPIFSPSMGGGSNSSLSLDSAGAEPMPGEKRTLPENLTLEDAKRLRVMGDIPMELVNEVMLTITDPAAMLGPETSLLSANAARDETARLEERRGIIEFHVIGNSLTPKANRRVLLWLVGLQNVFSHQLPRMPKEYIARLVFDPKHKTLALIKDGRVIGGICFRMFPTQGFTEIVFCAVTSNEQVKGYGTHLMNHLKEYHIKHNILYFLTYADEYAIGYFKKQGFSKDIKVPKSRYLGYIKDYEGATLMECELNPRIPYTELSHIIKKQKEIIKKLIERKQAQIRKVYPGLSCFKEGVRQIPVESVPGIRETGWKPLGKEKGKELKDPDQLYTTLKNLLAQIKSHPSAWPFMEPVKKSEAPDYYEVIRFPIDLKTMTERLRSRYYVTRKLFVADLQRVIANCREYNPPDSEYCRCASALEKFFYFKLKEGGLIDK
#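 Preincubate 20nM GCN5L2 with compound 15 min, RT → add 50uM ThioGlo1 + 75uM H3(1-25) + 70uM acetyl-CoA → read fluorescence 0 and 20 min. Primary qHTS; fluorescent artifacts likely.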
# VDR inh – inhibitors of human vitamin D receptor | VDR-SRC2-3 peptide fluorescence polarization, 2 h | Potency, µM, most hits filed as inhibitors | 0.93% of 400,000 active
#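 FP read-out; VDR + SRC2-3 coactivator peptide; 23 nl compound by pintool; 2 h RT incubation; reagents held at 4 deg C, protected from light.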
# PLK1 PBD inh – blocks phosphopeptide binding to human PLK1 polo-box domain; Plk1 PBD binding of FITC phosphopeptide, fluorescence polarization; P53350; 2.8% of 360,000 active; Potency, µM, hits mostly inhibitors; further: series mostly up to about 57 µM; nearly all actives have a fitted effect of over 65% in size
# A number is an active result; i = inactive; ? = inconclusive; nt = not tested or not shown; ! = not confirmed by another sample. Unless noted, the call rests on the fitted dose curve; in most records, active means well fitted curve in the direction sought with a large enough effect; inconclusive means small, poorly fitted or top-dose-only effect, or another doubt; inactive means no such curve, though single readings can be large; an effect the other way counts as inactive or inconclusive.
SMILES,USP1 inh,TSG101-PTAP inh,GCN5L2 inh,VDR inh,PLK1 PBD inh
COc1ccc(OCCOc2cccc(C=C3C(=O)NC(=O)NC3=O)c2)cc1,nt,nt,i,nt,nt
COC[C@H]([C@@H](O)[C@@H](O)C(=O)NCC[C@@H](C)c1nc(/C=C/C[C@H]2OC3(C[C@H](O)[C@H]2C)OC([C@@H](C[C@@H](O)[C@@H](C)[C@@H](O)[C@@H](C)/C=C(C)/C(C)=C/C=C/C(C)=C\C#N)OC)[C@@H](OP(=O)(O)O)C3(C)C)co1)N(C)C (some centres not stated),nt,nt,i,i,nt
CN1CCc2cc(O)cc3c2[C@H]1Cc1ccc(O)c(O)c1-3,i,i,i,4.47µM!,i
COc1ccc(NC(=S)NC(NC(=O)CF)C(Cl)(Cl)Cl)cc1[N+](=O)[O-] (configuration not stated),i,i,i,i,30µM
C[C@@H](COc1ccccc1)N(CCCl)Cc1ccccc1,nt,nt,i,25µM,nt
Cn1cccc1/C=C1/C(=O)NC(=O)N(Cc2ccc(F)cc2)C1=O,i,i,i,i,?
CN1CCN(c2ncc3ncc(=O)n(C)c3n2)CC1,nt,nt,?,i,nt
CC(=O)OCOCC(=O)OCO[P+](=O)C(OCOC(C)=O)c1cc([N+](=O)[O-])ccc1Oc1ccc(Br)cc1 (configuration not stated),nt,nt,i,i,nt
C[C@H](N)C(=O)N[C@@H](C)C(=O)N[C@@H](Cc1ccccc1)C(=O)CCl,nt,nt,i,?,nt
CC1CC(O)[C@]2(O)[C@]13CC(=O)OC[C@@]2(C)[C@@](C)(O)C(=O)C3 (some centres not stated),nt,nt,i,i,nt
Cc1c(C)n(O)c2ccc3nonc3c12,i,i,i,i,19µM
C=CCN1C(=O)NC(=O)/C(=C/c2ccc(N(C)C)c(Br)c2)C1=O,i,i,i,79.4µM,6.7µM
CCN1C(=O)NC(=O)/C(=C\c2ccc(N3CCOCC3)cc2OC)C1=O,nt,nt,i,nt,nt
COC(=O)C[C@@](O)(CCC(C)(C)O)C(=O)O[C@@H]1C(OC)=C[C@]23CCCN2CCc2cc4c(cc2[C@@H]13)OCO4,nt,nt,?,i,nt
C[C@@H](N)Cc1cnc[nH]1,i,i,i,79.4µM!,i
CC[N+](C)(CC)CCCCOc1ccc2c(c1)C(=O)c1cc(OCCCC[N+](C)(CC)CC)ccc1-2,i,i,?,i,11µM
ClC1=C(Cl)C(Cl)(C2(Cl)C(Cl)=C(Cl)C(Cl)=C2Cl)C(Cl)=C1Cl,nt,nt,?,3.2µM,nt
CCn1c(N)c(C(=O)NC)sc1=S,i,i,i,25µM,2.7µM
N#CC1=C(N)Oc2c(c(=O)oc3ccccc23)C1c1ccc([N+](=O)[O-])o1 (configuration not stated),?,i,i,?,21µM
Cn1c(O)c(C=NCCc2c[nH]c3ccccc23)c(=O)n(C)c1=O,i,i,i,i,i
C=CCc1c(C)[nH]c(=S)c(C#N)c1C,i,i,i,?,24µM
CC(C)(O)C1C2OC(=O)C1[C@]1(O)CC3O[C@@]34C(=O)OC2[C@@]14C (some centres not stated),nt,nt,i,i,nt
CCOc1ccc(C(C)=O)cc1Cc1c(O)[nH]c(=S)[nH]c1=O,i,i,14.1µM,?,29.9µM
COc1cc2c(cc1OC)[C@@H]1C(=O)c3ccc(OC)c(CC=C(C)C)c3OC1CO2 (some centres not stated),nt,nt,?,i,nt
O=C1NC(=O)N(CCC2=CCCCC2)C(=O)/C1=C/c1ccc(O)cc1,i,i,i,?,2.67µM
SMILES,USP1 inh,TSG101-PTAP inh,GCN5L2 inh,VDR inh,PLK1 PBD inh
CC(=O)O[C@@H]1C[C@@]2(C)C(c3ccoc3)C[C@H]3O[C@]32[C@]2(C)C(=O)C(O)=C3C(C)(C)C(=O)C=C[C@]3(C)C12 (some centres not stated),nt,nt,nt,14µM,nt
Nc1c([N+](=O)[O-])ccc(Oc2ccccc2)c1Cl,nt,nt,i,i,nt
CCCCC/C=C\C/C=C\C/C=C\CCCCC(=O)NCCc1ccc(O)c(O)c1,nt,nt,nt,i,nt
Cc1ccc(-c2nc3c(=O)n(C)c(=O)nc-3n(C)n2)cc1,nt,nt,nt,i,nt
CN(CCOc1ccc(C=C2C(=O)NC(=O)NC2=O)cc1)c1ccccn1,i,i,i,?,3µM
CCN(CC)C(=O)c1ccc2c(c1)C1C(Cl)C(Sc3ccccc3[N+](=O)[O-])CC1C(C(=O)O)N2 (configuration not stated),?,i,12.6µM,i,6.7µM
CCOC(=O)c1ccc2c(c1)N(C)C(=O)c1ccccc1S2,i,i,?,i,i
O=C(O)COc1ccc(Br)cc1C(c1c(C(=O)O)[nH]c2ccccc12)c1c(C(=O)O)[nH]c2ccccc12,i,i,?,?,27µM
C=CCc1cccc(C=Nc2c[nH]c(=O)[nH]c2=O)c1O,i,i,i,i,26.7µM
CC(=O)OC1CC(OC(C)=O)[C@]2(C)C(CC(OC(C)=O)[C@]3(C)C2CC[C@@]2(C)C(c4ccoc4)C[C@H]4O[C@]432)C1(C)C (some centres not stated),nt,nt,i,i,nt
CSCC[C@H](NC(=O)[C@H](CC(C)C)NC(=O)[C@@H](Cc1cnc[nH]1)NC(=O)[C@H](Cc1ccccc1)NC(=O)[C@@H](Cc1ccccc1)NC(=O)[C@@H](N)Cc1ccc(O)cc1)C(N)=O,nt,nt,i,i,nt
Cn1cccc1/C=C1\C(=O)NC(=O)N(Cc2ccccc2)C1=O,i,i,i,?,?
CCn1c(=S)sc2c(=O)[nH]c(SCC(=O)Nc3cc(OC)ccc3OC)nc21,i,i,i,i,?
O[C@@H]1[C@@H]2O[P@@](O)(=S)OC[C@H]2O[C@H]1n1cnc2cc(Cl)c(Cl)cc21,nt,nt,i,i,nt
Cn1ncnc2c(=O)n(C)c(=O)nc1-2,0.032µM,i,i,i,?
CC1(C)C2C[C@@H](O)[C@]3(C)C(CC[C@@]4(C)[C@H](c5ccoc5)C[C@H]5O[C@]543)[C@@]2(C)[C@@H](O)C[C@H]1O (some centres not stated),nt,nt,nt,i,nt
C[C@H](NC(=O)[C@@H](N)Cc1ccc(O)cc1)C(=O)N[C@@H](Cc1ccccc1)C(=O)N[C@@H](Cc1ccccc1)C(N)=O,nt,nt,i,i,nt
O=C(CF)NC(NC(=S)Nc1cccc([N+](=O)[O-])c1)C(Cl)(Cl)Cl (configuration not stated),i,i,i,i,i
O=[N+]([O-])c1ccc(NCc2ccc(Cl)cc2)c2ccncc12,?,i,i,i,i
CC(C)=CCOc1c2occc2cc2ccc(=O)oc12,i,i,i,?,26.7µM
Cc1ccccc1-n1c(O)c(/C=C/C=Nc2ccccc2)c(=O)[nH]c1=O,32µM,?,i,i,i
O=C(NCc1ccccc1)Oc1cccc(Cl)c1,i,i,i,i,8.4µM
OC12C3C4CC5C6C4C1C6C(C53)N2CCc1cccc(F)c1 (configuration not stated),nt,nt,i,i,nt
O=[N+]([O-])c1ccc(N2CCCCCC2)c2nonc12,28.2µM,?,i,i,i
O=C(c1ccccc1)c1ccccc1N=Cc1c(O)[nH]c(=O)[nH]c1=O,i,i,i,i,i
